Assay outcomes as filed in PubChem BioAssay.
Shown are actives, neighbours in structure and some others; about 2.4% of the full set was active somewhere.
D2 PAM-1 – Beta-Arrestin HTS for Positive Allosteric Modulators of the Human D2 Dopamine Receptor: Potentiators; actives 0.23% (n = 360,000); DiscoveRx D2 beta-arrestin cells, luminescence, 90 min; 100% = 57 uM dopamine signal; D(2) dopamine receptor (Homo sapiens), P14416; potentiation, % (concentration not given with the values); AID 624464, 2012; in the data active = potentiation above about 50%
Target sequence (P14416 whole entry, looked up): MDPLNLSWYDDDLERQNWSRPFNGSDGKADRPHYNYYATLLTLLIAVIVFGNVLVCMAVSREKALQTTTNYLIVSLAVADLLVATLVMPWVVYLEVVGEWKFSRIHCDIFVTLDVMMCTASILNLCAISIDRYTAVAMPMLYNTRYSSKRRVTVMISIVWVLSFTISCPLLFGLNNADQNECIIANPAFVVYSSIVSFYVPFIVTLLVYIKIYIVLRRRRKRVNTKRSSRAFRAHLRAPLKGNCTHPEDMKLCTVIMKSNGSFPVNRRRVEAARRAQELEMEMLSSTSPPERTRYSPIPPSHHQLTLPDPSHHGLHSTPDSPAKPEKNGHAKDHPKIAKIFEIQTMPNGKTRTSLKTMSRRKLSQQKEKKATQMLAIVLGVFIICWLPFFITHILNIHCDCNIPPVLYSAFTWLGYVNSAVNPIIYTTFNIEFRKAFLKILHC
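D2 cells co-treated with compound plus 50 nM dopamine (EC20) for 90 min at 37 deg C to detect potentiation. Beta-arrestin recruitment was read as enzyme-fragment luminescence after 1 h at ambient temperature. Full response was set by 57 uM dopamine.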
D2 ag-1 – Beta-Arrestin HTS for Positive Allosteric Modulators of the Human D2 Dopamine Receptor: Agonists; D(2) dopamine receptor (Homo sapiens), P14416; DiscoveRx PathHunter D2 beta-arrestin, luminescence, 90 min; 100% = 57 uM dopamine signal; activation, % (no concentration beside the values); actives 0.084% (n = 360,000); in the data active = activation above about 40%
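Agonist mode: compounds alone added to overnight-plated D2 PathHunter cells for 90 min at 37 C, with 57 uM final dopamine (EC100) defining full response. Beta-arrestin recruitment detected by chemiluminescent reagent, read after 1 h at ambient temperature.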
D2 PAM-2 – HTS Assay for Positive Allosteric Modulators of the Human D2 Dopamine Receptor: Primary Screen for Potentiators | actives 0.34% (n = 340,000) | AID 485347, 2010 | potentiation, % at 10 µM | D(2) dopamine receptor (Homo sapiens), P14416 | HEK293 T-REx D2, calcium flux, EC20 dopamine potentiation;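 active = potentiation over 3 SD above the plate norm, cut at about 30% in these data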; also: 0% is about no effect
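Potentiation of an EC20 dopamine calcium response measured kinetically over 180 s, after a preceding 180 s compound-only read flagging agonists. Cells: inducible Hek293 Trex D2 line, 4000/well, cultured overnight at 30 C before dye loading.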
D2 ag-2 – HTS Assay for Allosteric Agonists of the Human D2 Dopamine Receptor: Primary Screen for Agonists | actives 0.53% (n = 340,000) | activation, % at 2 µM | HEK293 T-REx D2 cells, calcium flux agonist mode | D(2) dopamine receptor (Homo sapiens), P14416;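 active = activation over 3 SD above normal in the single-dose calcium agonist read, cut at about 30% in these data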; also: 0% is about no effect
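Agonism is scored from calcium flux in a force-coupled, inducible HEK293 cell line expressing D2, read kinetically for 180 s after compound addition against dopamine controls.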
D2 antag – HTS Assay for Allosteric Antagonists of the Human D2 Dopamine Receptor: Primary Screen for Antagonists; HEK293 TREx D2 cells, calcium flux, dopamine EC80; inhibition, % at 10 µM; AID 485344, 2010; D(2) dopamine receptor (Homo sapiens), P14416; actives 2% (n = 340,000); in the data active = inhibition above about 30%; inactive = below that, where a call was filed; also: 0% is about no effect
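Tetracycline-induced HEK293 T-REx cells expressing D2 force-coupled to calcium signalling were dye-loaded, exposed to compound for 180 s, then challenged with an EC80 of dopamine; calcium flux was followed kinetically for a further 180 s.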
* hit, by the source's call; u = inconclusive; x = no result shown.

SMILES | D2 PAM-1 | D2 ag-1 | D2 PAM-2 | D2 ag-2 | D2 antag
C=CCn1c(SCn2nnc3ccccc3c2=O)nnc1-c1ccc(Br)cc1 | -6 | -1 | 36* | -2 | -10
COC(=O)N/N=C\c1cc2c(cc1Br)OCO2 | -10 | -6 | -11 | -1 | -3
Cc1ccc2nc(COc3ccccc3NC(=O)C(C)(C)C)cc(=O)n2c1 | x | x | -4 | -2 | x
COc1ccc(CCNC(=O)c2cccc(S(=O)(=O)N3CCCC3)c2)cc1OC | -12 | -6 | 5 | 0 | 5
COc1cccc(OC)c1C(=O)OCC(=O)NC1CCCCCC1 | -9 | -1 | -4 | 1 | 82*
CCN(CC(=O)Nc1ccc(NC(C)=O)cc1)C(=O)c1cc(-c2ccccc2Cl)nc2ccccc12 | 26 | 2 | x | x | x
Cc1cnc2nc(-c3ccccc3)ccc2c1 | 1 | -2 | x | x | x
COc1cc(CN2C[C@@H](CO)O[C@@H](n3cnc4c(Nc5ccccc5)ncnc43)C2)cc(OC)c1OC | 10 | 7 | x | x | x
COc1ccc(C2=Nc3ccc(C)cc3C(c3ccccc3)N2CC(=O)NN)cc1 (stereo unspecified) | -10 | 1 | -25 | 2 | 108*
CC(C)(C)C1(c2ccccc2)NC(=O)N(CC(=O)N2CCOCC2)C1=O (stereo unspecified) | 10 | 2 | -17 | 0 | 44*
Cc1ccc(Cl)cc1NC(=S)N(CCCN1CCN(C)CC1)Cc1ccco1 | -37 | -6 | -27 | 0 | 71*
COc1c(Cl)cccc1-c1cn2ccc(C)cc2n1 | -6 | 3 | -15 | 0 | 35*
Cc1cc(C(=O)Nc2ccc(N3CCOCC3)cc2)c2ccccc2n1 | 4 | 0 | 12 | 1 | -1
COc1ccc(NC(=O)CN2CCN(S(=O)(=O)c3ccc(Br)cc3)CC2)c(OC)c1 | -5 | 1 | -8 | 0 | -10
COc1ccc(-n2c(Cc3cc(=O)[nH]c(=O)[nH]3)nnc2SCC(=O)Nc2cc(C(F)(F)F)ccc2Cl)cc1 | -15 | -3 | -20 | -1 | 41*
CCOc1ccc(C(=O)O/N=C(\N)c2ccc([N+](=O)[O-])cc2)cc1OCC | 58* | u | 2 | 0 | 14
O=C(Nc1cc(=O)c2ccccc2o1)N1CCOCC1 | -9 | -1 | 31* | 1 | -2
O=Cc1c(N2CCCCC2)nc2ccccn2c1=O | 7 | 3 | 7 | 0 | -12
CN1CCN(CCCNC(=O)c2ccc3c(Cl)c4c(nc3c2)CCCC4)CC1 | -13 | -6 | -5 | 0 | 8
c1ccc(CCNc2cnccn2)cc1 | -11 | 7 | -12 | 1 | 38*
CCc1cc2cc3c(cc2nc1SCC(=O)Nc1cc(C)on1)OCO3 | -8 | -1 | -2 | 0 | 32*
CCCN(Cc1cccs1)C(=O)Nc1ccccc1C | x | x | -8 | 1 | x
COc1ccccc1N1CCN(CC(O)COc2ccc3c(c2)OCO3)CC1 (stereo unspecified) | -10 | -5 | 12 | 0 | 1
N#CC1=C(c2ccccc2)/C(=C/c2ccccc2)OC1=O | -13 | 0 | 9 | 2 | 35*
CC(C)Cc1nnc(NC(=O)c2cc(-c3ccncc3)nc3ccccc23)s1 | 3 | 3 | 18 | 1 | 3
SMILES | D2 PAM-1 | D2 ag-1 | D2 PAM-2 | D2 ag-2 | D2 antag
CC(CSc1nnnn1-c1ccccc1)Cn1c(N2CCCC2)nc2c1c(=O)[nH]c(=O)n2C (stereo unspecified) | -11 | -4 | 6 | 1 | -10
CCc1nc(SCC(=O)Nc2cc(C)ccc2OC)c2c(C)c(C)sc2n1 | 0 | 1 | 5 | 0 | 44*
CCN(CC)C(=O)c1ccc2nc([C@@H]3O[C@H](CO)[C@H](O)[C@H](O)[C@H]3O)[nH]c2c1 | -13 | -2 | x | x | x
CCOCCCn1c(SCC(=O)Nc2ccccc2OC)nc2c(oc3ccccc32)c1=O | x | x | -2 | 1 | x
Cn1c(SCC(=O)NCCNC(=O)CSc2nnc(C(F)(F)F)n2C)nnc1C(F)(F)F | -14 | -1 | -16 | 0 | 33*
Cc1ccc(C(=O)O/N=C(\N)c2ccccn2)c(Cl)c1 | 91* | u | 2 | 0 | -5
O=C(Nc1ccccc1)c1ccccc1CCc1ccccc1 | -12 | -1 | -4 | 1 | 32*
Cc1ccc(OCC(O)CN2CCN(CCO)CC2)c(C)c1 (stereo unspecified) | -3 | -1 | -1 | 2 | -8
